Screening results from PubChem BioAssay.
Most compounds without a hit are left out; they make up all but 1.6% or so of the library.
KCNQ2 enhance – KCNQ2 (rat) channel potentiation; O88943; B-score at 10 µM; 310,000 tested, 0.54% active; AID 2239; CHO-K1 KCNQ2, FluxOR thallium flux fluorescence; active compounds read high;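 active means fluorescence ratio B-score at least 3 SD of library B-scores, with initial fluorescence B-score within 3 of them, cut at about 5.3 in these data; same plate scores as AID 2156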;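 further: B-score of peak minus minimum over baseline fluorescence ratio after K+ and Tl+ stimulus; positive B-score means potentiation of KCNQ2 with more thallium influx and brighter signal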
Target sequence (O88943 whole entry, looked up): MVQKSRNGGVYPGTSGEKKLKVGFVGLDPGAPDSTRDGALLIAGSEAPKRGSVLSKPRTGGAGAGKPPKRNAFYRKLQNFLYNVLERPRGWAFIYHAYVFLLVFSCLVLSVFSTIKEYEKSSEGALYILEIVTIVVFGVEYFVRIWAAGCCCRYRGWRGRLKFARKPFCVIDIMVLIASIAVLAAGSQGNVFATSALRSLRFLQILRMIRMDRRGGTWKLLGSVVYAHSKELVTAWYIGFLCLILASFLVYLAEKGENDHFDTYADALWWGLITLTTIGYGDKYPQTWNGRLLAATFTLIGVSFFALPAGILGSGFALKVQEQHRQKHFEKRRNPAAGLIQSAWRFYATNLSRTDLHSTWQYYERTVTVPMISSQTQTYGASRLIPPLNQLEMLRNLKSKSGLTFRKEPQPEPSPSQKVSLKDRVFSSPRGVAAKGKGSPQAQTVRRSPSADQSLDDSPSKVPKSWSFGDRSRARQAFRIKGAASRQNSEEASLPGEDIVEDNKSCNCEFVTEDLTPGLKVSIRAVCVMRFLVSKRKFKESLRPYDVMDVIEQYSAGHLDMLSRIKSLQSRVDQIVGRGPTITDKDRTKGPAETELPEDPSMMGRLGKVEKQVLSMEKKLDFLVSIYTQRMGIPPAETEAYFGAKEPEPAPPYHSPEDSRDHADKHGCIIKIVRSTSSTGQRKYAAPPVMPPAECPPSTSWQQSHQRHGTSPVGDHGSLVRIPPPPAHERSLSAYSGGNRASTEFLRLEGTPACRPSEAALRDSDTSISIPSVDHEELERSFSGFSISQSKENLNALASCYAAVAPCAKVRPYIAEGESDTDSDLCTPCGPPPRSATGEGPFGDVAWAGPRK
KCNQ2 inh – inhibitors of rat KCNQ2 potassium channel; O88943; CHO-K1 KCNQ2, FluxOR thallium flux, 20 min; active compounds read low; B-score at 10 µM; 310,000 tested, 1.1% active;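 active means fluorescence ratio B-score at most minus 3 library SDs, with starting brightness B-score within 2 library SDs, cut at about -5.5 in these data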
A number is an active result; - = inactive; . = not tested or not shown.

SMILES	KCNQ2 enhance	KCNQ2 inh
Cn1nnnc1SCC(=O)N1CCCc2ccccc21	-	-
CCCC[C@@H](CNC)NC[C@H](Cc1ccc(O)cc1)NCCc1ccc(OCC)cc1	.	-
O=C(NCC1CCCO1)c1cc2c([nH]c3ccccc32)c(-c2cccc(Br)c2)n1 (centres undefined)	-	-6.4
Cc1ccc2nc(-c3cccc(Br)c3)cc(C(=O)NCC3CCCO3)c2c1 (centres undefined)	.	-
Cc1ccc(CNC(=O)[C@H](C)N2C(=O)N3CCc4c([nH]c5ccccc45)[C@@]3(C)C2=O)cc1	-	-
COc1ccc(-c2cc(C3CCN(C(=O)OC(C)(C)C)CC3)[nH]n2)cc1	.	-
CSc1cccc(NC(=O)c2ccc(NC3=NC4CS(=O)(=O)CC4S3)cc2)c1 (centres undefined)	-	-
CC(C)CNC(=S)N(CCCO)Cc1cc2cc3c(cc2[nH]c1=O)OCO3	-	-
COc1ccc(C(C)=O)cc1CSc1nc2ccccc2c(=O)n1-c1cccc(C)c1	-	-6.66
COc1ccc(Cn2nnnc2C(C(C)C)N(Cc2ccco2)Cc2cccs2)cc1 (centres undefined)	.	-
Cc1cccc(NC(=O)Nc2ccc3c(c2)CCC3)c1	-	-
COC(=O)c1ccc(CN2C(=O)C(C)N(C(=O)c3c(F)cccc3F)c3ccccc32)cc1 (centres undefined)	.	-
O=C(NCc1ccc2c(c1)OCO2)c1nc(S(=O)(=O)Cc2ccccc2)ncc1Cl	.	-
CC(c1ccccc1C(O)c1ccccc1)N(C)C (centres undefined)	-	-
O=C(NCc1ccco1)c1ccc(N2CCCCC2)c([N+](=O)[O-])c1	-	-
O=C(Nc1ccc2[nH]ccc2c1)c1ccccc1	-	-
CNC(=O)/C(C#N)=C/c1cccc(Oc2ccccc2)c1	-	-5.91
O=S(=O)(NCCSCc1ccc(Cl)cc1Cl)c1ccc2c(c1)OCCO2	.	-
COC(=O)C1=C(C)N(c2cccc(C)c2)C(=O)/C1=C\c1cccs1	-	-6.7
CN(C)C(=O)CSc1nnc(Cc2ccccc2)n1Cc1ccco1	-	-
COc1cc2c(cc1OC)C(C)N(S(=O)(=O)c1ccc(Cl)nc1)CC2 (centres undefined)	.	-
Cc1cc(-c2nnc(SCC(=O)Nc3cccc(F)c3)n2N)n[nH]1	-	-
COC(=O)C1=CN(CCOC23CC4CC(CC(C4)C2)C3)C=C(C(=O)OC)C1c1ccsc1	-	-7.4
Cc1ccsc1/C=N/NC(=O)c1ccc2ccccc2c1	.	-
Cc1oc2c(c1C(=O)c1ccccc1)C(=O)C(=O)c1ccccc1-2	-	-7.2
SMILES	KCNQ2 enhance	KCNQ2 inh
COc1ccc(C)cc1NCc1cccc(OC)c1OC	.	-
C=Cn1ccnc1CC(O)c1ccc(OC)cc1 (centres undefined)	-	-
COc1ccc(OC)c(C(=O)NC(CC(N)=O)c2ccc(NCCN3CCCCC3)c([N+](=O)[O-])c2)c1 (centres undefined)	-	-
CCOC(=O)CSc1nnc(Cc2ccccc2)n1-c1cccc(Cl)c1	.	-
CC/C(=N\NC(=O)Cc1ccc(Br)cc1)c1cccs1	.	-
CCOc1cc(CNC2CCCC2)ccc1OCc1ccccc1Cl	.	-
O=C(C1=C[C@@H](c2ccc(Br)cc2)C[C@@H](OCCCCO)O1)N1CCN(Cc2ccc3c(c2)OCO3)CC1	-	-6.2
CCCN(CCC)c1nc(-c2ccccn2)nc2ccccc12	.	-
CCOC(=O)Cn1c(=N)n(CCOc2ccc(OC)cc2)c2ccccc21	.	-
Cc1ccccc1C(=O)NCCCNC(=O)c1ccco1	.	-
Cc1ccc2c(c1)cc1c(=O)n(CC(=O)NCCN3CCCC3)nc(C)n12	-	-
O=C1C=C(c2ccc3c(c2)OCO3)CCC1	.	-
CCOC(=O)c1c(NC(=O)COC(=O)CCOc2ccc(C)cc2)sc(C(=O)N(C)C)c1C	-	-
CC1CCN(C(=O)CSc2ccc(-c3ccc(F)cc3)nn2)CC1	-	-
CC(=O)C1=C(C)NC(SCC(=O)c2ccc(Cl)cc2Cl)=C(C#N)C1c1ccco1 (centres undefined)	-	-
Cc1cccc(/C=C/c2onc(C)c2S(=O)(=O)N2CCC(C(=O)NC(C)C)CC2)c1	-	-
Cc1ccc(OCC(=O)NC2CCSc3ccccc32)cc1 (centres undefined)	-	-5.9
COC(=O)c1cn(C(=O)c2cc(Br)ccc2Cl)c2ccccc12	-	-6.07
N/C(CC1CC1(Cl)Cl)=N\OC(=O)c1ccccc1 (centres undefined)	-	-8.59
COc1cc(-c2nc3cnccn3c2Nc2ccccc2)ccc1O	-	-
COc1cc(C2=NOC(C(=O)N3CCCCCC3)C2)cc(OC)c1OC (centres undefined)	-	-6.6
O=C(Nc1ccccc1)NC1CCCCCCC1	-	-
CCC1=NN(C(=O)COc2ccccc2)C(O)(c2ccc(Br)cc2)C1 (centres undefined)	-	-6
Nc1ccnc(=O)[nH]1	.	-
O=C(Cn1cnc2scc(-c3cccc([N+](=O)[O-])c3)c2c1=O)NCc1ccco1	-	-
SMILES	KCNQ2 enhance	KCNQ2 inh
Cc1[nH]c2ccccc2c1-c1csc(NC(=O)CSCCO)n1	-	-
O=C(Nc1ccc2[nH]c(=S)sc2c1)Nc1ccccc1F	40	-
CCOC(=O)C1=C(c2ccccc2)NC(N)=NC1c1ccc(OCc2ccc(Cl)cc2)c(OC)c1 (centres undefined)	-	-6.2
Cc1ccc(/C=N/N2C(=S)SC(C)(C)C2N(O)C(=O)Nc2ccc([N+](=O)[O-])cc2)cc1 (centres undefined)	.	-
Cc1ccc(C)c(S(=O)(=O)N2CCN(C(C)C(=O)Nc3ccccc3-c3ccccc3)CC2)c1 (centres undefined)	-	-5.83
COC(CNc1ncnc2c1cnn2C)OC	-	-
Cc1cc(N/N=C/c2ccccc2Cl)nc(NCc2ccccc2)n1	-	-6.4
c1ccc(Cn2c(CNc3nc4ccccc4n3CCN3CCOCC3)nc3ccccc32)cc1	-	-6
Cc1ccc(C2c3[nH]c4ccccc4c3C[C@H]3C(=O)N(c4ccccc4C(=O)NCCCN4CCOCC4)C(=O)N23)cc1 (some centres undefined)	.	-
OC(CNCc1ccccc1)COc1ccccc1 (centres undefined)	.	-
COc1ccc(C(CNC(=O)c2oc3cc(C)c(Cl)cc3c2C)N2CCCCC2)cc1 (centres undefined)	-	-5.79
CCCn1c(SCC(=O)N2CCN(CC)CC2)nc2c1c(=O)n(C)c(=O)n2C	-	-
O=C(c1cc2c(s1)-c1ccccc1OC2)N1CCc2ccccc2C1	-	-5.57
CCOc1cc(CNCCSc2nnnn2C)cc(Br)c1OCc1ccccc1	.	-
COc1cccc2c1OC1(C)CC2NC(=O)N1c1cccc(C(=O)Nc2ccc3c(c2)OCCO3)c1 (centres undefined)	-	-6.7
Cc1ccc(C)n1-c1ccc(C(=O)NN)s1	-	-5.7
COc1ccc(CCN2CC(C(=O)NCc3ccc(F)cc3)CC2=O)cc1OC (centres undefined)	-	-
CCOc1ccc(Br)cc1S(=O)(=O)NC(=O)c1ccccc1	-	-
CSc1sc(C(=O)Nc2ccc(F)cc2F)c2c1C=CCC2	.	-
COc1ccccc1N1N=C(c2ccc([N+](=O)[O-])cc2)CC1c1ccccc1 (centres undefined)	-	-6.92
c1ccc(-c2n[nH]c3c2CCC3)cc1	.	-
CCOc1c(Cl)cc(CNCC(C)C)cc1OC	-	-
Cc1cccc(N(Cc2ccccc2)C(=O)CSC(C)C(=O)Nc2cc(C)on2)c1 (centres undefined)	.	-
COc1ccc(C(CNC(=O)COc2cc(C)c(Cl)c(C)c2)N2CCCCC2)cc1 (centres undefined)	-	-5.99
COCCNC(=O)CN(Cc1ccc(F)cc1)C(=O)CCC(=O)Nc1nccs1	-	-
Cc1[nH]c(C)c(S(=O)(=O)NCC(C)c2ccccc2)c1C(=O)N1CCCCC1 (centres undefined)	.	-
Cc1ccc(S(=O)(=O)N(C)C)cc1NC(=O)COC(=O)C1CCN(S(=O)(=O)c2cccs2)CC1	-	-
Cc1ccc(Cc2nnc(SCC(=O)Nc3ccccc3)n(N)c2=O)cc1	-	-
COc1ccc2o/c(=N\O)c(C(=O)Nc3ccc(C)cc3)cc2c1	-	-10.3
